About 5,500 (1.6%) of roughly 350,000 compounds were called active.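 Rule for the calls: active = significant combined selectivity score with lowered wild-type GFP, culture density cut under 30%, mutant RFP and density less affected; inactive = any of these conditions unmet.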 For the sample, actives were picked, then their nearest neighbours and some compounds at random.
Experiment: reduced GFP signal of wild-type E. coli, primary screen, bacterial rRNA inhibitor project, GFP/RFP fluorescence, OD600, single point (AID 720706)
Settings: E. coli WT GFP vs humanized-ribosome RFP mutants, 24 h; GFP signal change (wild-type ribosome): stronger effect = lower value, DMSO median 0, no signal -100; OD600 change: measured here: OD600 growth, DMSO median 0, no signal -100; RFP signal change: measured here: RFP humanized mutant strains, DMSO median 0, no signal -100, concentration not given here

Row | SMILES | GFP signal change (wild-type ribosome) | OD600 change | RFP signal change
1 | COCC(=O)N1CCCCN2[C@H](C1)[C@@H](c1ccc(-c3ccccc3)cc1)[C@@H]2CO | 2.96% (inactive) | -5.68% | 0.005%
2 | COc1ccc(NC(=O)N(C)C[C@@H]2Oc3ccc(NS(=O)(=O)c4ccc(Cl)cc4)cc3C(=O)N([C@H](C)CO)C[C@@H]2C)cc1 | -1.87% (inactive) | -3.81% | 4.46%
3 | CN(C)c1nc(=Nc2cccc(Cl)c2)ss1 | -20.6% (active) | -16.1% | 6.27%
4 | CN(C)C(=O)C[C@H]1C[C@@H]2c3cc(NC(=O)CC4CC4)ccc3O[C@@H]2[C@@H](CO)O1 | 1.34% (inactive) | 0.566% | 1.23%
5 | CCOc1ccccc1NC(=O)C1CCN(S(=O)(=O)c2c(C)nn(C)c2C)CC1 | 3.06% (inactive) | -0.4% | -2.77%
6 | CC(C)(C)n1ncc2c(=O)n(Cc3ccc(Cl)cc3)cnc21 | 1.17% (inactive) | 1.78% | -4.59%
7 | CCC(=O)N(C)C[C@H]1Oc2cc(/C=C/c3ccccc3)ccc2S(=O)(=O)N([C@H](C)CO)C[C@@H]1C | -13.8% (inactive) | -24.1% | 1.56%
8 | CC(=O)NC[C@@H]1[C@@H](c2ccccc2)[C@@H](CO)N1C(=O)Cc1cccnc1 | 1.93% (inactive) | 9.5% | -2.5%
9 | Cc1ccc(S(=O)(=O)N(C)C[C@@H]2Oc3ccc(NC(=O)Cn4cnnn4)cc3CC(=O)N([C@H](C)CO)C[C@H]2C)cc1 | -0.977% (inactive) | 0.458% | -4.09%
10 | CCCNC(=O)N(C)C[C@H]1Oc2ncc(-c3cccc(C#N)c3)cc2C(=O)N([C@@H](C)CO)C[C@@H]1C | 6.13% (inactive) | 2.48% | 4.15%
11 | CO[C@@H]1CN(C)C(=O)c2cc(NS(=O)(=O)c3ccc(C)cc3)ccc2OC[C@H](C)N(Cc2nccs2)C[C@@H]1C | -2.96% (inactive) | -14.7% | 7.3%
12 | COc1ccccc1CCNC(=O)CSc1nnc2ccc(-c3cccnc3)nn12 | -2.66% (inactive) | 7.92% | 10.5%
13 | O=[N+]([O-])c1ccccc1NCc1ccccc1Cl | -29.2% (active) | -20.4% | -10.2%
14 | COCCNc1nc(NCc2ccc(NC(C)=O)cc2)c2sccc2n1 | 31.4% (inactive) | 15.7% | 6.28%
15 | CN1c2ccc(-c3ccccc3F)cc2[C@@H]2[C@@H](CCN2C(=O)CN2CCOCC2)[C@H]1CO | -2.46% (inactive) | -0.94% | -0.302%
16 | CCN(CC)CCn1c2c(c(SCC(=O)Nc3nc4ccccc4s3)nc1=O)CCCC2 | -8.54% (inactive) | -9.96% | 4.44%
17 | CCOc1ccc2sc(NS(=O)(=O)c3ccc(N)cc3)nc2c1 | -24.1% (active) | -5.58% | -5%
18 | COc1ccc2c3c(n(C)c2c1)[C@H](CO)N(S(=O)(=O)c1ccc(C)cc1)CC31CCN(C(=O)c2ccccn2)CC1 | -3.17% (inactive) | -3.75% | 3.99%
19 | COc1cccc(NC(=O)COc2cccnc2[N+](=O)[O-])c1 | 2.25% (inactive) | 2.69% | -3.22%
20 | COc1ccc(Br)cc1CN1CCN(C(=O)c2cccc(OC)c2OC)CC1 | -28.2% (active) | -11.8% | 1.29%
21 | CNS(=O)(=O)c1cccc(C(=O)OCC(=O)N2c3ccccc3NC(=O)C2(C)C)c1 | -0.594% (inactive) | 2.51% | -1.67%

Row | SMILES | GFP signal change (wild-type ribosome) | OD600 change | RFP signal change
22 | C[C@@H]1CN([C@@H](C)CO)C(=O)Cc2cc(NC(=O)Nc3ccc(C(F)(F)F)cc3)ccc2O[C@H]1CN(C)Cc1ccc(C(=O)O)cc1 | -4.09% (inactive) | -39.2% | -9.85%
23 | COc1ccccc1NC(=O)N1C[C@@H](O)COC[C@H]2O[C@@H](CC(=O)NCc3ccccc3)CC[C@@H]21 | -2.42% (inactive) | -2.65% | 2.34%
24 | Cc1ccc(S(=O)(=O)N2CCN(C(=O)c3cccs3)CC2)cc1 | 0.592% (inactive) | -2.53% | -0.742%
25 | O=C(NCCS(=O)(=O)N1CCN(c2ccccc2)CC1)c1ccco1 | -1.63% (inactive) | -7.54% | -1.71%
26 | COc1ccc(N(CC(=O)N2CCCCCC2)S(=O)(=O)c2ccccc2)cc1 | -1.75% (inactive) | -4.39% | -2.53%
27 | O=C(Cn1cc(/C=N/NC(=O)c2cccc(C(F)(F)F)c2)c2ccccc21)Nc1ccc(F)cc1 | -1.48% (inactive) | -0.221% | -3.15%
28 | O=C(C[C@@H]1CC[C@H]2[C@@H](COC[C@H](O)CN2C(=O)Nc2ccccc2)O1)NCCc1ccncc1 | 6.3% (inactive) | 12.9% | -0.44%
29 | CCN(CC(=O)NCc1ccc(F)cc1)S(=O)(=O)c1ccc(Cl)s1 | -6.72% (inactive) | -25.1% | -2.95%
30 | CCCOc1ccc(NC(=O)CC2C(=O)N(C)C(=S)N2Cc2ccc3c(c2)OCO3)cc1 (stereo unspecified) | -21.2% (active) | -17.1% | 1.22%
31 | Nc1ccccc1Sc1ccc(C(F)(F)F)cc1[N+](=O)[O-] | -36.7% (active) | -4.9% | -9.75%
32 | O=S(=O)(Cc1ccccc1)NCC[C@@H]1CC[C@@H](NS(=O)(=O)c2ccccc2)[C@@H](CO)O1 | -0.181% (inactive) | 0.151% | 1.58%
33 | S=c1[nH]nc(-c2cccs2)n1/N=C/c1cn(-c2ccccc2)nc1-c1ccc(Cl)cc1 | 5.75% (inactive) | 18.1% | 0.386%
34 | CC(C)NC(=O)Nc1ccc2c(c1)C(=O)N(C)[C@@H]1CC[C@H](CC(=O)NCC3CCCCC3)O[C@@H]1CO2 | -0.35% (inactive) | -6% | 0.584%
35 | CCCCNC(=O)C1(O)c2ccccc2NC(=O)N1c1ccc(Cl)cc1 (stereo unspecified) | -25.8% (active) | -20.4% | 0.114%
36 | O=C(C[C@H]1CC[C@@H]2[C@H](COC[C@@H](O)CN2Cc2cccc(-c3ccncc3)c2)O1)N1CCOCC1 | -1.04% (inactive) | 0.357% | -4.81%
37 | OC[C@@H]1CN(Cc2cccs2)C[C@H](n2cnc3c(NC4CCCC4)ncnc32)O1 | -2.42% (inactive) | -4.54% | 4.82%
38 | COc1ccc(S(=O)(=O)N[C@@H]2CC[C@@H](CC(=O)N3CCC(Cc4ccccc4)CC3)O[C@@H]2CO)cc1 | 8.03% (inactive) | -22.7% | 10.2%
39 | COc1ccc(NC(=O)N2C[C@H](O)COC[C@@H]3O[C@@H](CC(=O)NCc4ccccc4OC)CC[C@H]32)cc1 | -1.91% (inactive) | -2.52% | -1.31%
40 | C[C@@H]1CCCCO[C@H](CN(C)C(=O)NC2CCCCC2)[C@H](C)CN([C@@H](C)CO)C(=O)c2cc(NC(=O)C3CCCCC3)ccc2O1 | -5.13% (inactive) | -0.493% | -3.14%
41 | OC[C@@H]1CN(Cc2ccc(-c3ccccc3)cc2)C[C@H](n2cnc3c(NC4CCCC4)ncnc32)O1 | -21.9% (active) | -14.8% | -2.32%
42 | CC(=O)Nc1cccc(NC(=O)c2ccc3c(c2)CCN3S(C)(=O)=O)c1 | -1.52% (inactive) | 7.81% | 5.89%

From PubChem BioAssay AID720706 (Broad Institute, 2013)
